Screening results deposited in PubChem BioAssay by several laboratories.
The list is not random: actives were taken first. Their share in the collection is about 3.2%.
MsrA inh: inhibits bovine methionine sulfoxide reductase A; inhibition, % at 15.5 µM; purified bovine MsrA, absorbance read-out; 360,000 tested, 0.75% active; in the data active = inhibition above about 4.5%
NadD inh: blocks S. aureus nicotinate mononucleotide adenylyltransferase | purified NadD enzyme, colorimetric absorbance read-out | inhibition, % at 20 µM | 360,000 tested, 0.78% active; in the data active = inhibition above about 26%
MsrA act: activates bovine MsrA enzyme; activation, % at 10.6 µM; purified bovine MsrA, absorbance read-out; 360,000 tested, 0.3% active; in the data active = activation above about 7.5%
DAGLB inh: diacylglycerol lipase beta (human) inhibition | 340,000 tested, 0.059% active | HEK293T DAGLB membrane lysate, EnzChek fluorogenic substrate | AID 504411 | inhibition, % at 5.17 µM | Q8NCG7; in the data active = inhibition above about 34%
rCAG RNA binder: binds r(CAG) RNA repeats | r(CAG) RNA repeat, TO-PRO-1 dye displacement fluorescence | inhibition, % at 3 µM | 370,000 tested, 1.3% active | AID 651821;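 active = inhibition above the plate cutoff, the mean of all test compounds on that plate plus 3 SD, cut at about 35% in these data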;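 also: higher means more dye released from RNA so lower well fluorescence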
Pemphigus Ab inh: human desmoglein-3 autoantibody binding inhibition. P32926. DSG3-coupled beads, scFv-anti-DSG3-GFP binding, flow cytometry; hits give low values. binding (percent of control), % at 10 µM. 310,000 tested, 0.48% active;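 active = binding more than 3 SD below its plate's average and above zero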;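 also: hits lower antibody fragment binding to DSG3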
Target sequence (P32926 whole entry, looked up, the tested form may be a part): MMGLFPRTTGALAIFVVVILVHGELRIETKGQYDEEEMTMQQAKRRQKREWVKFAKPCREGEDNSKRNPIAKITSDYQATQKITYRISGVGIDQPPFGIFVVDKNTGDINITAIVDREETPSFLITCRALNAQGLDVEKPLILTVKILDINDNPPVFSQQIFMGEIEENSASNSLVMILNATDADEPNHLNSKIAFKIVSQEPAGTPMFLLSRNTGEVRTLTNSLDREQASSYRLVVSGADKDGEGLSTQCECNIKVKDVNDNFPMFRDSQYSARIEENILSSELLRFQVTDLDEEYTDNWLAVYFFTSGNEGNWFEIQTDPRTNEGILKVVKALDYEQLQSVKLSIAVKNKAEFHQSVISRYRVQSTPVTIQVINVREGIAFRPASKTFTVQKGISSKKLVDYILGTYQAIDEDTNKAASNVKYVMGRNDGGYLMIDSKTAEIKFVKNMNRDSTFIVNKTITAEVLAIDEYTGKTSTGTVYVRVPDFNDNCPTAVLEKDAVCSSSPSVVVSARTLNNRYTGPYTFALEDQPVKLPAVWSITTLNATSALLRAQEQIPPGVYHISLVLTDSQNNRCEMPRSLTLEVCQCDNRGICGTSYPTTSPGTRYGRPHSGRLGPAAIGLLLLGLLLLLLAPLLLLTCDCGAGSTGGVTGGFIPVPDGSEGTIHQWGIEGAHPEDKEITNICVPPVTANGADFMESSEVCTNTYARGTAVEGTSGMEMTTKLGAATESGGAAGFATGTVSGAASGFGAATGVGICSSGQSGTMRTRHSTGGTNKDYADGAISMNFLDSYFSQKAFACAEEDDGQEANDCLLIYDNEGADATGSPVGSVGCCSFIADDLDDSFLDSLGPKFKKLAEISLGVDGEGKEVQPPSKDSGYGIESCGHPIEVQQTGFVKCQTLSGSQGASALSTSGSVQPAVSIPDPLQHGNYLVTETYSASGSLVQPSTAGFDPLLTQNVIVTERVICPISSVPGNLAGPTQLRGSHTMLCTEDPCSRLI
rCAG bind conf: r(CAG) RNA repeat binding, confirmation; shares compounds with rCAG RNA binder; TO-PRO-1 dye displacement fluorescence; inhibition, % at 3 µM; 4,300 tested, 70% active; AID 652065;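 active = inhibition above a per-plate cutoff, the mean inhibition of sample wells plus 3 SD, cut at about 35% in these data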;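 also: loss of TO-PRO-1 fluorescence as compound displaces dye from 1x1 AA loop RNA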
DNA CAG counter: disrupts DNA CAG TO-PRO-1 complex, flagging rCAG hits; shares compounds with rCAG RNA binder; d(CAG) DNA oligo TO-PRO-1 dye displacement, fluorescence; inhibition, % at 3 µM; 4,300 tested, 94% active; AID 652068;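 active = inhibition above its plate's cutoff, the mean test-well inhibition plus 3 SD, cut at about 4.8% in these data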;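 also: hits displace the dye from DNA and so lower well fluorescence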
DNA CAG DR: counter-screen for rCAG binders: inhibitors of DNA CAG TO-PRO-1 complex | DNA CAG/GTC duplex TO-PRO-1 dye displacement fluorescence | IC50, µM | 250 tested, 20% active | shares compounds with rCAG RNA binder; in the data active = IC50 below about 10 µM
Numbers stand for hits; i = inactive; nt = no result shown.

SMILES	MsrA inh	NadD inh	MsrA act	DAGLB inh	rCAG RNA binder	Pemphigus Ab inh	rCAG bind conf	DNA CAG counter	others
Cc1cccc(N=Nc2ccc(O)c3ncccc23)c1	i	i	i	i	i	i	nt	nt
Cc1cc(C)cc(NC(=O)COC(=O)c2ccc3c(c2)OCCO3)c1	i	i	i	i	i	i	nt	nt
CCCCCCCCCc1conc1C(=O)/C=C/c1ccco1	i	nt	nt	nt	i	nt	nt	nt
O=C(NC1=N[C@@]2(C=C3CCCCC3n3c(=O)n(-c4ccccc4)c(=O)n32)CN1Cc1ccccc1)c1ccccc1 (stereo partly specified)	nt	nt	nt	nt	42	nt	38	15
COc1cc(/C=C2\S/C(=N/S(=O)(=O)c3ccc(C)cc3)NC2=O)c([N+](=O)[O-])cc1OC	i	i	i	i	86	i	84	51
O=C(O)CCCN1C(=O)/C(=C\c2ccco2)SC1=S	i	i	i	i	i	i	nt	nt
CCOc1ccc([C@@H]2CC=C(C(=O)O)[C@H](c3cccc(Cl)c3)N2S(=O)(=O)c2ccc(C)cc2)cc1	i	i	i	i	69	i	71	33	DNA CAG DR=i
O=S(=O)(N/N=C\c1cn(-c2ccccc2)nc1-c1ccccc1)c1ccccc1	i	i	i	i	35	i	44	13
COC(=O)c1cc(NS(=O)(=O)c2ccc(N3CCCCCC3)c([N+](=O)[O-])c2)cc(C(=O)OC)c1	i	i	i	i	39	i	60	20
CCN(c1ccccc1)S(=O)(=O)c1ccc(C(=O)Nc2nnc(-c3ccco3)o2)cc1	i	i	i	i	57	i	45	15
CCOC(=O)N1CCc2c(sc(NC(=O)c3ccc(S(=O)(=O)N4CCCC4)cc3)c2C#N)C1	i	i	i	i	83.9	i	57.2	18.7
CCOC(=O)[C@]12CCC=C1N(Cc1ccc(Cl)cc1Cl)C(=O)[C@H](CC(=O)NCC1CCCCC1)C2	i	i	i	nt	i	nt	nt	nt
O=C(Nn1c(O)c(C=C2N=c3ccccc3=N2)sc1=S)c1ccccc1Cl	i	i	i	i	63	i	i	11
C=CCN1C(=O)/C(=C/c2ccc(OC(C)=O)c(OCC)c2[N+](=O)[O-])SC1=S	i	i	i	i	80	i	42	12
CC(C)(C)c1ccc(N/N=C(\C#N)S(=O)(=O)C(C)(C)C)cc1	i	i	i	i	36	i	50	19
CNc1ccc(Br)cc(C(=O)/C=C/c2cc(OC)ccc2OC)c1=O	i	i	i	i	43	i	38	16
O=C1/C(=C\c2ccc(-c3ccccc3Cl)o2)SC(=S)N1CC1CCCO1 (stereo unspecified)	i	i	i	i	i	i	nt	nt
COc1ccc(-c2coc3c(C(=O)N4CCN(C)CC4)cccc23)c(C)c1	i	i	i	nt	i	nt	nt	nt
O=C(/C=C/c1ccco1)Nc1ccc2nn(-c3ccccc3)nc2c1	i	i	i	i	39.9	i	i	12.8
Cc1ccccc1CN1CCCCC(NC(=O)c2ccc(N(C)C)cc2)C1=O (stereo unspecified)	nt	nt	nt	nt	i	nt	nt	nt
COc1cccc2c1C(=O)C=C(C)C2=O	i	i	i	i	i	i	nt	nt
CC1(C(=O)NS(=O)(=O)c2ccc(Cl)s2)CCN1C(=O)C1(c2ccc(Cl)cc2)CC1 (stereo unspecified)	i	i	i	nt	54	nt	49	14
CC(=O)Nc1cc(-c2ccc(N)nc2)cn2c(-c3cccc(C(F)(F)F)c3)cnc12	i	i	i	nt	i	nt	nt	nt
Cc1ccc([C@@H]2CC=C(C(=O)O)[C@H](c3ccc(C(C)(C)C)cc3)N2S(=O)(=O)c2ccc(C)cc2)cc1	i	i	i	i	90.3	i	83.8	47.9
Cc1ccc(Cc2c(-c3ccc(C)cc3)nc3c(C)cc(Br)cn23)cc1	i	i	i	nt	41.4	nt	i	6.3
SMILES	MsrA inh	NadD inh	MsrA act	DAGLB inh	rCAG RNA binder	Pemphigus Ab inh	rCAG bind conf	DNA CAG counter	others
CC(C)c1ccc(NC(=O)Cc2c(C(=O)O)n(C)c3ccccc23)cc1	i	i	i	i	50.6	i	i	5.8
C[C@H](CCC(=O)O)[C@H]1CC[C@H]2[C@@H]3[C@H](O)C[C@@H]4C[C@H](O)CC[C@]4(C)[C@H]3CC[C@]12C	i	i	i	i	37.5	i	i	i
Cc1cc(C(=O)N2CCC2(C)C(=O)Nc2cc(C(C)(C)C)nn2C)nn1C (stereo unspecified)	i	i	i	nt	i	nt	nt	nt
CC1(Oc2cccc(C#N)c2)CCN(Cc2ccccc2OC(F)F)C1 (stereo unspecified)	i	i	i	nt	i	nt	nt	nt
CCOc1ccccc1NC(=O)N1CCCc2ccccc21	i	i	i	i	i	i	nt	nt
COc1ccc(CN2C[C@]3(C=C(C)Cn4c(=O)n(-c5ccccc5)c(=O)n43)N=C2NC(=O)c2ccccc2)c(OC)c1	nt	nt	nt	nt	42	nt	43	18
C/C(=N\Nc1cccc(C(=O)O)c1)c1ccc(Cl)s1	i	i	i	i	41.7	i	i	i
CCOC(=O)c1c(NS(C)(=O)=O)sc2c1CCC(C)C2 (stereo unspecified)	i	i	i	i	48.0	nt	i	8.0
COc1ccc(-n2c(O)c(/C=N/NS(=O)(=O)c3ccc(C)c([N+](=O)[O-])c3)c3ccccc3c2=O)cc1OC	i	i	i	i	37.4	i	56.6	25.5
CCCC(=O)N1CCCC(c2cc(C(=O)Nc3ccccc3)no2)C1 (stereo unspecified)	i	i	i	nt	i	nt	nt	nt
COC(=O)[C@]12C[C@H](CC(=O)N3CCN(C(=O)C4CC4)CC3)C(=O)N(CCC3=CCCCC3)C1=C[C@H](C1CCCC1)O[C@@H]2C	nt	nt	nt	nt	i	nt	nt	nt
C=CCNCc1ccc(OC)cc1OC	nt	nt	nt	nt	i	nt	nt	nt
COc1ccc2nc(N3C(=O)C(O)=C(C(=O)c4ccco4)C3c3ccccc3OC)sc2c1 (stereo unspecified)	i	i	i	i	39	i	57	21
Cc1noc(C)c1S(=O)(=O)NC(=O)C1(C)CCN1C(=O)c1ccccc1CCc1ccccc1 (stereo unspecified)	i	i	i	nt	i	nt	nt	nt
O=C(CSc1nnc(-c2ccco2)n1-c1ccc(Cl)cc1)Nc1ccc(S(=O)(=O)Nc2nccs2)cc1	nt	nt	nt	nt	61.9	nt	56.6	19.9
Cc1cccc(NC(=S)N/N=C/c2c[nH]c3ccccc23)c1	i	i	i	i	36	i	i	14
O=[N+]([O-])c1cc2c(c([N+](=O)[O-])c1)Nc1ccccc1O2	i	i	i	i	i	i	nt	nt
C[C@@H]1CCCCO[C@H](CN(C)S(=O)(=O)c2cn(C)cn2)[C@@H](C)CN([C@H](C)CO)C(=O)c2cc(NC(=O)CCCN(C)C)ccc2O1	i	nt	nt	nt	i	nt	nt	nt
CCN(CC)C(=O)c1ccc(Cc2cn(C)c3ccccc23)nc1	i	i	i	nt	i	nt	nt	nt
